Experimental data reported in PubChem BioAssay (NCATS).
Values joined by “and” are separate entries in the source; they are usually repeats but may differ in a detail not shown here. Identical values can stand only once. Results filed as inconclusive are left out. Active and inactive are the calls of the source. Unless noted, calls come from the whole dose curve; as a rule, active = well fitted curve in either direction with a large enough effect (not every such curve was filed as active); inconclusive = small, poorly fitted or top-dose-only effect, or another doubt; inactive = flat fitted curve, though single readings scatter.

How the values were obtained:
[1] = AP1 Signaling Pathway (AID 357); note: % is set by controls: 0 for no effect and ±100 for the full control effect
Procedure, shortened: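 AP-1-bla ME-180 cells with beta-lactamase reporter under AP-1 response element, stimulated with EC50 EGF; compounds titrated, 5 hours at 37 degrees Celsius. CCF4 read at 460/530 nm ratio; positive and negative modulators judged by AC50.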

[2] = molecular target: Cytochrome P450 1A2 (Homo sapiens) (UniProt P05177); test: p450-cyp1a2 (AID 410; calls by dose curve; note: potency is the fitted concentration of half-maximal effect;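 for activity change, negative = inhibition: -100% = full effect of reference inhibitor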)
Chain of Cytochrome P450 1A2 (Homo sapiens) (P05177 whole entry, looked up): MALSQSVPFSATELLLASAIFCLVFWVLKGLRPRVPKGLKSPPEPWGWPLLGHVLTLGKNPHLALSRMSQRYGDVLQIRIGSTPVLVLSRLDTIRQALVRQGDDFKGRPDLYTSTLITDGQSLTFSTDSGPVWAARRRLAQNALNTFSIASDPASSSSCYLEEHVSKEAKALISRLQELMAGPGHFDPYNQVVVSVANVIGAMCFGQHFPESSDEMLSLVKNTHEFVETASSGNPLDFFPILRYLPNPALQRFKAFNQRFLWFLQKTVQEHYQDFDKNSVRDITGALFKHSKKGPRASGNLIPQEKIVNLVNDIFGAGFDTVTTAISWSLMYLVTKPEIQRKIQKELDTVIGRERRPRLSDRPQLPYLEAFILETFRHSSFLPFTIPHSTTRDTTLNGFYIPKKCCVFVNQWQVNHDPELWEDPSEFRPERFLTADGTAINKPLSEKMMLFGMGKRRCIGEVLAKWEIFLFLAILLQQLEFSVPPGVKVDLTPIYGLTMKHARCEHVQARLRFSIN
Procedure, shortened: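 20nM CYP1A2 with 100uM Luciferin-ME (at Km) in 100mM KPO4; compound preincubated 10 min, NADPH regeneration added, 60 min at room temperature. Luciferin quantified by luminescence after detection reagent; normalized to 57 uM furafylline.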

[3] = Stat Signaling Pathway (AID 446);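 note: ME-180 cervical cancer cells given 40 pM IL-6 alongside compound; SIE-controlled beta-lactamase reporter measured as 460/530 nm FRET emission ratio; % is set by controls: 0 for no effect and ±100 for the full control effect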
Procedure, shortened: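 Screening format detects activators and inhibitors alike: ME-180 SIE-bla cells stimulated at 40 pM IL-6 for 5 hrs with compound, then dual-emission beta-lactamase read at 405 nm excitation.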

[4] = molecular target: Glucocorticoid receptor (Homo sapiens) (UniProt P04150); test: GR-GFP Redistribution (AID 450;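 active = compounds whose dose series gives a full or clear partial fitted curve of increased nuclear translocation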; note: potency is the fitted concentration of half-maximal effect); conditions: U2OS GR-GFP nuclear translocation, laser cytometry, 2 h
Chain of Glucocorticoid receptor (Homo sapiens) (P04150 whole entry, looked up, the tested form may be a part): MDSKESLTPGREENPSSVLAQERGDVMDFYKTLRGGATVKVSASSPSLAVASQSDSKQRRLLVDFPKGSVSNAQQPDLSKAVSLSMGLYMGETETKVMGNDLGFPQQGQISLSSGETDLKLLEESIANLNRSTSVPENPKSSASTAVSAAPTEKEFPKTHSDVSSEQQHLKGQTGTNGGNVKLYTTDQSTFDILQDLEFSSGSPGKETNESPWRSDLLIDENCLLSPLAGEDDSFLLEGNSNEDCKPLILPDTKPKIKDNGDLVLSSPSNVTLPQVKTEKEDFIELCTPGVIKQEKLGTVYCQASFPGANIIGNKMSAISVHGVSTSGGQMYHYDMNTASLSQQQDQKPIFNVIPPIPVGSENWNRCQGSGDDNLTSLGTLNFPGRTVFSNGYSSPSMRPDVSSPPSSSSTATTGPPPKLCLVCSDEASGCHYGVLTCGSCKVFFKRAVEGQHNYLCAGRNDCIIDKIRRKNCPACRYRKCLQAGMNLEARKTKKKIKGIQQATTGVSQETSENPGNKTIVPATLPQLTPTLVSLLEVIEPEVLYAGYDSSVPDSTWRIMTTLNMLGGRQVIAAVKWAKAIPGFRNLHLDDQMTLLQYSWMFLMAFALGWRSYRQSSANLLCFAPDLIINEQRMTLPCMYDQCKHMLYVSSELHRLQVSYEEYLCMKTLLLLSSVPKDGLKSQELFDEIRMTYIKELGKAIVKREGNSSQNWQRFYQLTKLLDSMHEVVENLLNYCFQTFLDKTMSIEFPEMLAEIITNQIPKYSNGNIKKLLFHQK

[5] = molecular target: Glucocorticoid receptor (Homo sapiens) (UniProt P04150); test: GR-EFC Redistribution (AID 451; calls by dose curve; note: potency is the fitted concentration of half-maximal effect); conditions: CHO-K1 GR-EFC translocation, beta-gal luminescence, 2 h
Procedure, shortened: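 Translocation of GR-ED fusion to nuclear EA restores b-gal, read by luminescence after 1 h room-temperature detection. Engineered CHO-K1 biosensor cells, 1,000/well, exposed 2 h at 37 C to titrations up to 46 uM final.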

[6] = NFAT Signaling Pathway (AID 444); conditions: Jurkat NFAT-bla M1, carbachol, beta-lactamase ratio, 5 h;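 note: carbachol stimulus at about its EC50 of 1 µM final; % is set by controls: 0 for no effect and ±100 for the full control effect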
Procedure, shortened: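 Read-out: CCF4 FRET ratio (460 nm/530 nm) after 1 h RT dye loading, used for %activity and AC50 from titration series. Cells: Jurkat NFAT-β-lactamase/M1 line, treated with compound plus 1 uM carbachol for 5 h, 37 °C.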

[7] = molecular target: Mitogen-activated protein kinase 10 (Mus musculus) (UniProt Q61831); test: JNK3 AlphaScreen Assay (AID 530);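 note: kinase came from lysate of stimulated human HepG2 cells; signal reports phosphorylation of biotinylated GST-cJun 1-79 at Ser73 with 10 µM ATP; % is set by controls: 0 for no effect and ±100 for the full control effect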
Procedure, shortened: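 Compound titrations were preincubated 15 minutes at room temperature with substrate, antibody and pre-activated JNK3-containing HepG2 lysate. Reactions were started with 10 uM ATP and stopped with EDTA-containing bead buffer for AlphaScreen detection.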

[8] = molecular target: Lysosomal acid glucosylceramidase (Homo sapiens) (UniProt P04062); test: Glucocerebrosidase-p2 (AID 348; in the data active = potency below about 10 µM; note: potency is the fitted concentration of half-maximal effect); conditions: purified GBA, blue fluorogenic substrate, 40 min
Chain of Lysosomal acid glucosylceramidase (Homo sapiens) (P04062 whole entry, looked up): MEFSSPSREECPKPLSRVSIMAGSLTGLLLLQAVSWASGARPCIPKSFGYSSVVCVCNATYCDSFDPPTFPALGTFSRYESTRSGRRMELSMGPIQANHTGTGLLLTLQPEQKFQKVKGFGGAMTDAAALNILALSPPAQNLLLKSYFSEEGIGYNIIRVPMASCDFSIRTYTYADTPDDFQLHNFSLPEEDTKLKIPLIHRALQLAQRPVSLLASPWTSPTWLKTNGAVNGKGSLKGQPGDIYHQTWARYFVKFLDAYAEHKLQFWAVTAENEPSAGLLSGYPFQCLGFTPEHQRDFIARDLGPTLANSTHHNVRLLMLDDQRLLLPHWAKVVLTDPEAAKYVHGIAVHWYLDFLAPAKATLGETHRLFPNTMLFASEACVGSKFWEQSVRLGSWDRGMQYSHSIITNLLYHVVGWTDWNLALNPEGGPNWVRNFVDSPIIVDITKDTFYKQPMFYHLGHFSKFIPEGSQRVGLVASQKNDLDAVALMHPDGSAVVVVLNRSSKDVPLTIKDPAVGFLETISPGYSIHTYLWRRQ
Procedure, shortened: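 Compounds titrated from 0.6 nM upwards against 0.2 nM enzyme in pH 5.9 citric acid/KH2PO4, taurocholate, tween-20; blue fluorogenic substrate 80 uM, 40 min room temperature, stopped and read Ex 365/Em 440 for AC50.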

[9] = Cell Viability - BJ (AID 421; calls by dose curve;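 note: potency is the fitted concentration of half-maximal effect; cells exposed to compound for 40 hours at 37 °C before readout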); conditions: BJ fibroblast viability, qHTS
Procedure, shortened: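 Cytotoxicity in human BJ foreskin fibroblasts is scored as loss of cellular ATP after a 40-hour exposure, measured by luciferase luminescence. Controls are DMSO and 100 uM tamoxifen.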

[10] = Cell Viability - Jurkat (AID 426;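 active = dose-dependent loss of cell ATP signal giving a full or clear fitted curve, ranked by lower potency value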; note: potency is the fitted concentration of half-maximal effect); conditions: qHTS
Procedure, shortened: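 Jurkat (Clone E6-1) cells, 5000/well in complete medium, exposed to compounds for 40 hr at 37C; intracellular ATP measured by CellTiter-Glo luminescence after 20 min at room temperature. AC50 from Hill fits.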

[11] = Cell Viability - Hek293 (AID 427;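 active = compounds whose dose-response curve shows a full or clear partial loss of cell viability, called from curve shape rather than a numeric limit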;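 note: potency is the fitted concentration of half-maximal effect; cells exposed to compound for 40 hours at 37 °C before reading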); conditions: qHTS
Procedure, shortened: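 qHTS, human embryonic kidney (adenovirus-transformed) cells; 40 hr cpd, 37 °C; CellTiter-Glo ATP luminescence. Norm: DMSO = 0, 100 uM tamoxifen = 100% inhibition. Hill-fit AC50.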

[12] = Cell Viability - HepG2 (AID 433; calls by dose curve;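 note: potency is the fitted concentration of half-maximal effect; potency for ATP loss meaning cytotoxicity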); conditions: qHTS
Procedure, shortened: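 HepG2 hepatocellular carcinoma cells (1500/well) were treated with compounds for 40 h at 37 °C in complete medium; intracellular ATP was read by CellTiter-Glo luminescence. Data were normalized to DMSO and 100 uM tamoxifen, and AC50 came from Hill fits.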

[13] = Cell Viability - MRC5 (AID 434; calls by dose curve;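 note: potency is the fitted concentration of half-maximal effect; potency reflects cytotoxicity seen as loss of intracellular ATP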); conditions: MRC5 lung fibroblast viability, qHTS
Procedure, shortened: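 qHTS cytotoxicity in human lung fibroblast MRC5 cells; 40 hr treatment, 37 °C; cellular ATP by luciferase luminescence; DMSO = 0%, 100 uM tamoxifen = 100% inhibition; Hill-fit AC50.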

[14] = Cell Viability - SK-N-SH (AID 435; calls by dose curve;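 note: potency is the fitted concentration of half-maximal effect; compound exposure lasted 40 h at 37 °C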); conditions: SK-N-SH neuroblastoma cell viability qHTS
Procedure, shortened: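 SK-N-SH human neuroblastoma cells (1500/well) were exposed to compounds in complete medium for 40 h at 37 °C, and intracellular ATP was then measured by CellTiter-Glo luminescence. AC50 was taken from Hill fits, normalized to DMSO and 100 uM tamoxifen.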

[15] = Cell Viability - N2a (AID 540; active = well fitted curve in the direction sought with a large enough effect; an effect the other way counts as inactive or inconclusive;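 note: plate controls were DMSO alone for no effect and tamoxifen control for full effect; nearly all actives have a fitted effect of over 45% in size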)
Procedure, shortened: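 Mouse neuroblastoma N2a cells, 1500/well, exposed to compounds 40 h at 37 °C in complete medium. Viability measured as cellular ATP by CellTiter-Glo luminescence; AC50 from Hill fits of concentration-response.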

[16] = Cell Viability - NIH 3T3 (AID 541; active = well fitted curve in the direction sought with a large enough effect; an effect the other way counts as inactive or inconclusive;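 note: plate controls were DMSO alone for no effect and tamoxifen positive control for full effect; nearly all actives have a fitted effect of over 25% in size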); conditions: NIH 3T3 cell viability, qHTS; activity change, negative = cytotoxicity: at 92.2 µM (top of the series)
Procedure, shortened: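 Mouse NIH 3T3 fibroblasts, 1000 cells/well, rested 5 hr at 37 °C, then exposed to compound for 40 hr at 37 °C in complete medium. Viability read as intracellular ATP by CellTiter-Glo luminescence; AC50 from Hill-equation fits of concentration-response data.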

[17] = Cell Viability - HUV-EC-C (AID 542; active = well fitted curve in the direction sought with a large enough effect; an effect the other way counts as inactive or inconclusive; note: % is set by controls: 0 for no effect and ±100 for the full control effect; nearly all actives have a fitted effect of over 35% in size)
Procedure, shortened: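 HUV-EC-C human vascular endothelial cells, 1000/well, exposed to compound for 40 hr at 37 °C in complete medium. Intracellular ATP was read by CellTiter-Glo luminescence. AC50 came from Hill-equation fits of concentration-response data.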

[18] = Cell Viability - H-4-II-E (AID 543; active = well fitted curve in the direction sought with a large enough effect; an effect the other way counts as inactive or inconclusive; note: % is set by controls: 0 for no effect and ±100 for the full control effect; nearly all actives have a fitted effect of over 35% in size)
Procedure, shortened: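 Rat hepatoma H-4-II-E cells, 1500 per well, treated 40 h at 37 °C in complete medium. Cellular ATP read by CellTiter-Glo luminescence; AC50 from Hill fits of concentration-response.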

[19] = Cell Viability - SH-SY5Y (AID 544; active = well fitted curve in the direction sought with a large enough effect; an effect the other way counts as inactive or inconclusive;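 note: 0% = DMSO alone and -100% = 100 µM tamoxifen; nearly all actives have a fitted effect of over 55% in size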); conditions: SH-SY5Y neuroblastoma cell viability; viability change, negative = cytotoxic: at 92.2 µM (top of the series)
Procedure, shortened: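 SH-SY5Y human neuroblastoma cells (1500/well) incubated 5 h, then compound-treated 40 h at 37 °C in complete medium. Viability read as intracellular ATP by CellTiter-Glo luminescence after 20 min; AC50 from Hill-equation fits of qHTS concentration-response.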

[20] = Cell Viability - Renal Proximal Tubule (AID 545; active = well fitted curve in the direction sought with a large enough effect; an effect the other way counts as inactive or inconclusive;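 note: 0% = DMSO only and -100% = 100 µM tamoxifen; nearly all actives have a fitted effect of over 40% in size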)
Procedure, shortened: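 Primary rat renal proximal tubule cells (1000/well) were treated with compounds for 40 hr at 37 °C in complete medium. Intracellular ATP was measured by CellTiter-Glo luminescence, and AC50 values came from Hill-equation fits of concentration-response data.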

[21] = at 17.2 µM (top of the series) unless noted

CN(C)CCC[C@@]1(c2ccc(F)cc2)OCc2cc(C#N)ccc21
inactive: outcome [1] | Potency [2] | outcome [3] | Potency [4] > 46 µM | Potency [5] > 46 µM

NS(=O)(=O)Cc1noc2ccccc12
inactive: outcome [1] | Potency [2] | activity change, negative = inhibition [6, 21] -5.42% [at 38 µM] | outcome [3] | Potency [4] > 46 µM | Potency [5] > 46 µM | Potency [7]

Cc1cc(-c2ccccc2)nnc1NCCN1CCOCC1
active: Potency [2] 10 µM
inactive: outcome [1] | activity change, negative = inhibition [6, 21] -10.7% and -25.7% | outcome [3] | Potency [7]

O=C(O)CCc1nc2ccccc2[nH]1
inactive: Potency [8] > 11.4 µM | outcome [1] | activity change, negative = inhibition [6, 21] 5.96% [at 7.69 µM] | outcome [3] | Potency [7]

C[N+]1(C)CCC(=C(c2ccccc2)c2ccccc2)CC1
inactive: outcome [1] | Potency [2] | outcome [3] | Potency [4] > 20.6 µM | Potency [5] > 20.6 µM | Potency [7]

CCN(CC)CCNc1ccc(CO)c2sc3ccccc3c(=O)c12
active: Potency [2] 0.126 µM
inactive: outcome [1] | activity change, negative = inhibition [6, 21] -29.8% | Potency [4] > 20.6 µM | Potency [5] > 20.6 µM | Potency [7]

CC(C)(C)NC[C@H](O)COc1nsnc1N1CCOCC1
inactive: outcome [1] | activity change, negative = inhibition ([6]; at 17.2 µM (top of the series)) 1.16% and 3.92% | activity change, negative = inhibition ([6]; at 38 µM (top of the series)) -1.27% | outcome [3] | Potency [4] > 46 µM and > 20.6 µM | Potency [5] > 46 µM and > 20.6 µM | Potency [7]

NC(N)=NCc1cccc(I)c1
active: Potency [2] 12.6 µM
inactive: outcome [1] | activity change, negative = inhibition [6, 21] -11.1% [at 38 µM] | outcome [3] | Potency [4] > 46 µM | Potency [5] > 46 µM | Potency [7]

O=C(O)CCNC(=O)c1ccccc1
inactive: outcome [1] | activity change, negative = inhibition [6, 21] 3.54% | outcome [3] | Potency [4] > 20.6 µM

Nc1ccc(C(=O)NCC(=O)O)cc1
inactive: outcome [1] | Potency [2] | activity change, negative = inhibition [6, 21] 3.72% | outcome [3] | Potency [4] > 20.6 µM | Potency [5] > 20.6 µM

CCCN(CCC)S(=O)(=O)c1ccc(C(=O)O)cc1
inactive: outcome [1] | Potency [2] | Potency [9] > 92 µM | Potency [10] > 92 µM | Potency [11] > 92 µM | Potency [12] > 92 µM | Potency [13] > 92 µM | Potency [14] > 92 µM | activity change, negative = inhibition [6, 21] 1.18% and -1.81% | outcome [3] | Potency [4] > 20.6 µM | Potency [5] > 20.6 µM | Potency [7] | Potency [15] | activity change, negative = cytotoxicity [16] -2.58% | outcome [17] | Potency [18] | viability change, negative = cytotoxic [19] -4.3% | outcome [20]

CC(=O)OC[C@H]1O[C@@H](n2ncc(=O)[nH]c2=O)[C@H](OC(C)=O)[C@@H]1OC(C)=O
inactive: outcome [1] | activity change, negative = inhibition [6, 21] -22.9% | outcome [3] | Potency [4] > 20.6 µM

N=C(N)N1CCc2ccccc2C1
inactive: outcome [1] | Potency [2] | activity change, negative = inhibition [6, 21] -7.74% | outcome [3] | Potency [4] > 20.6 µM | Potency [5] > 20.6 µM | Potency [7]

CCOc1ccc(NC(C)=O)cc1
inactive: outcome [1] | Potency [9] > 92 µM | Potency [10] > 92 µM | Potency [11] > 92 µM | Potency [12] > 92 µM | Potency [13] > 92 µM | Potency [14] > 92 µM | activity change, negative = inhibition [6, 21] 3.42% | outcome [3] | Potency [4] > 20.6 µM | Potency [5] > 20.6 µM | Potency [7] | Potency [15] | activity change, negative = cytotoxicity [16] -21.8% | outcome [17] | viability change, negative = cytotoxic [19] -11.1% | outcome [20]

COc1ccc(C(Cl)=C(c2ccc(OC)cc2)c2ccc(OC)cc2)cc1
inactive: outcome [1] | Potency [2] | Potency [9] > 92 µM | Potency [11] > 92 µM | Potency [12] > 92 µM | Potency [13] > 92 µM | Potency [14] > 92 µM | outcome [3] | Potency [4] > 20.6 µM | Potency [5] > 20.6 µM | Potency [7] | Potency [15] | activity change, negative = cytotoxicity [16] -7.28% | outcome [17] | viability change, negative = cytotoxic [19] -10.7% | outcome [20]
